This note sets out measurements from PubChem BioAssay (EPA / NIEHS).

Assay [1] in a line: APR_HepG2_CellCycleArrest_24hr: Apredica 24-hour HepG2 Assay for Cell Cycle Arrest (AID 2282905).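 Also: cell cycle arrest scored as ratio of 2N to 4N nuclear DNA content.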 Conditions: imaging, actives raise or lower the signal. An outline of the steps:
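After 24 h exposure at 0.39–200 uM in 0.5% DMSO, fixed cells received Hoechst 33342 staining. Imaging quantified per-nucleus DNA content; gain or loss fitted against DMSO controls.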

Assay [2] is described as follows: APR_HepG2_NuclearSize_24hr: Apredica 24-hour HepG2 Assay for Nuclear Size (AID 2282907). To be noted: high-content imaging, actives raise or lower the signal. An outline of the steps: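 Nuclear size from Hoechst 33342-stained, formaldehyde-fixed HepG2 nuclei imaged by high-content microscopy, after 24 h dosing at ten concentrations from 0.39 to 200 uM in 0.5% DMSO; gain or loss relative to DMSO baseline.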

Assay [3] in a line: APR_HepG2_CellLoss_24hr: Apredica 24-hour HepG2 Assay for Cell Loss (AID 2282908).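 As to AC50: fit in both directions so a hit may be cell loss or gain.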 Conditions: high-content imaging. The gist of the method:
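Nuclei stained with Hoechst 33342 after formaldehyde fixation (3.7%) were imaged at 20x to count cells. Exposure lasted 24 hr, at ten concentrations from 0.39 to 200 uM in duplicate, with 0.5% v/v DMSO. Fit bidirectional, relative to DMSO.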

Assay [4] can be described thus: APR_HepG2_MicrotubuleCSK_24hr: Apredica 24-hour HepG2 Assay for Microtubule CSK Stabilty (AID 2282909). Conditions: HepG2 microtubule cytoskeleton imaging, actives raise or lower the signal. An outline of the steps:
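Fixed HepG2 cells were stained for alpha-tubulin and imaged after 24 hr exposure to ten concentrations spanning 0.39–200 uM in 0.5% DMSO. Signal change was fitted in both directions relative to DMSO; taxol was the positive control.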

Assay [5] can be described thus: APR_HepG2_MitoticArrest_24hr: Apredica 24-hour HepG2 Assay for Mitotic Arrest (AID 2282910). To be noted: high-content imaging, actives raise or lower the signal. An outline of the steps: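 HepG2, 24 hr dosing, 0.39–200 uM, 0.5% DMSO final. Formaldehyde-fixed, Triton-permeabilised, anti-phospho-histone H3 plus Hoechst. ArrayScan imaging at 20x; bidirectional fit vs DMSO baseline.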

Assay [6] is described as follows: APR_HepG2_MitoMembPot_24hr: Apredica 24-hour HepG2 Assay for Mitochondrial Membrane Potential (AID 2282911). To be noted: imaging, actives raise or lower the signal. An outline of the steps:
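HepG2, 24 hr dosing, 10 concentrations 0.39–200 uM, 0.5% DMSO final. Live-cell MitoTracker Red CMXRos 250 nM 30 min, then 3.7% formaldehyde fix. HCS fluorescence imaging, 20x; bidirectional fit vs DMSO baseline.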

Assay [7] is described as follows: APR_HepG2_CellCycleArrest_72hr: Apredica 72-hour HepG2 Assay for Cell Cycle Arrest (AID 2282914). To be noted: high-content imaging, actives raise or lower the signal. An outline of the steps: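 HepG2, 72 hr exposure, 10-point 0.39–200 uM, duplicate, 0.5% DMSO final. Fix 3.7% formaldehyde 30 min RT, Triton X-100 0.5%, Hoechst 33342 2 ug/mL. ArrayScan 20x, six fields/well; DNA content per nucleus; bidirectional fit vs DMSO.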

Assay [8] in a line: APR_HepG2_CellLoss_72hr: Apredica 72-hour HepG2 Assay for Cell Loss (AID 2282915). To be noted: high-content imaging. The gist of the method:
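HepG2 cells exposed 72 h to compound at 0.39–200 uM (10 concentrations, duplicate) in 0.5% DMSO. Fixed with 3.7% formaldehyde and Hoechst 33342-stained. Imaged at 20x; nuclear count gives cell number, fitted bidirectionally versus DMSO.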

A short description of assay [9]: APR_HepG2_P-H2AX_72hr: Apredica 72-hour HepG2 Assay for H2AX Phosphorylation (AID 2282916).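 Also: phospho-histone H2A.x immunostain intensity per cell marking DNA damage.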 Conditions: imaging, actives raise or lower the signal. The gist of the method: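 Phospho-histone H2A.x immunofluorescence, multiplexed with Hoechst and c-Jun, quantified by high-content imaging. Compounds applied to HepG2 for 72 h across ten concentrations (0.39–200 uM, 0.5% DMSO), in duplicate; DMSO baseline.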

Assay [10] can be described thus: APR_HepG2_P-H2AX_24hr: Apredica 24-hour HepG2 Assay for H2AX Phosphorylation (AID 2282920). Conditions: high-content imaging, actives raise or lower the signal. An outline of the steps: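 HCS fluorescence imaging of phospho-H2A.x immunostain (with Hoechst 33342 nuclear counterstain) in HepG2 after 24 hr compound exposure; 10 concentrations, 0.39–200 uM, duplicate wells, 0.5% v/v DMSO. Gain or loss of signal fitted relative to DMSO baseline.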

A short description of assay [11]: APR_HepG2_StressKinase_72hr: Apredica 72-hour HepG2 Assay for Stress Kinase (AID 2282921). To be noted: HepG2 stress kinase (phospho-c-Jun) imaging, actives raise or lower the signal. The gist of the method:
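Stress kinase signal is phospho-c-Jun immunofluorescence (1:500 primary, Cy3 secondary) in fixed, permeabilized human HepG2 cells imaged at 20x. Exposure lasted 72 hr over ten concentrations from 0.39 to 200 uM, 0.5% DMSO, in duplicate. Bidirectional fit versus DMSO.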

A short description of assay [12]: APR_HepG2_StressKinase_24hr: Apredica 24-hour HepG2 Assay for Stress Kinase (AID 2282922). To be noted: HepG2 stress kinase (phospho-c-Jun) imaging, actives raise or lower the signal. An outline of the steps: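 Read-out: phospho-c-Jun immunofluorescence (Cy3 secondary) quantified by high-content imaging at 20x, nuclei defined by Hoechst 33342. Human HepG2 liver cells dosed 24 hr, 0.39–200 uM, DMSO 0.5% v/v; gain or loss of signal fitted relative to DMSO.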

Assay [13] in a line: APR_HepG2_NuclearSize_72hr: Apredica 72-hour HepG2 Assay for Nuclear Size (AID 2282925). To be noted: high-content imaging, actives raise or lower the signal. The gist of the method:
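Read-out: nuclear diameter from Hoechst 33342 images (ArrayScan, 20x, six fields/well), via cell-cycle image analysis. HepG2 were dosed 0.39–200 uM for 72 hr in 0.5% DMSO. Bidirectional fit relative to DMSO.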

Assay [14] is described as follows: ATG_CRE_CIS: Attagene CIS-FACTORIAL HepG2 Assay for human cAMP Responsive Element (CRE) binding protein 3 (AID 2282926). Conditions: HepG2 CRE cis-reporter, Attagene multiplexed mRNA; actives raise or lower the signal. An outline of the steps: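 Readout: fluorescently labelled reporter transcripts resolved by capillary electrophoresis after RT-PCR, taken 24 h post-dosing in transfected HepG2. Endogenous transcription factor activity drives each cis-element reporter; gain or loss of signal fitted relative to DMSO control.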

Assay [15] is described as follows: APR_HepG2_MitoMembPot_72hr: Apredica 72-hour HepG2 Assay for Mitochondrial Membrane Potential (AID 2282917). Conditions: imaging, actives raise or lower the signal. An outline of the steps: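 HepG2 cells dosed 72 hr with compound at 0.39–200 uM in duplicate, 0.5% v/v DMSO final. Mitochondria stained with 250 nM MitoTracker Red CMXRos for 30 min before formaldehyde fixation, imaged by high-content fluorescence; bidirectional fit versus DMSO.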

The nature of assay [16]: APR_HepG2_MitoticArrest_72hr: Apredica 72-hour HepG2 Assay for Mitotic Arrest (AID 2282918). Conditions: high-content imaging, actives raise or lower the signal. An outline of the steps: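 HepG2, 72 hr exposure, 0.39–200 uM in duplicate, 0.5% v/v DMSO final. Formaldehyde-fixed, Triton-permeabilized, anti-phospho-histone H3/FITC plus Hoechst. ArrayScan imaging at 20x; curves fit bidirectionally against DMSO baseline.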

The nature of assay [17]: APR_HepG2_MicrotubuleCSK_72hr: Apredica 72-hour HepG2 Assay for Microtubule CSK Stabilty (AID 2282919). Conditions: HepG2 microtubule cytoskeleton, high-content imaging, actives raise or lower the signal. An outline of the steps:
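HepG2, 72 hr cmpd exposure, 0.39–200 uM (10 pts, duplicate), 0.5% DMSO. 3.7% formaldehyde fix, 0.5% Triton perm, anti-alpha-tubulin/Cy5 plus Hoechst. HCS fluorescence intensity; bidirectional fit vs DMSO baseline; taxol as positive control.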

The nature of assay [18]: APR_HepG2_MitoMass_72hr: Apredica 72-hour HepG2 Assay for Mitochondrial Mass (AID 2282924).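 Also: MitoTracker Red CMXRos stain intensity per cell imaged as mitochondrial mass.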 Conditions: high-content imaging, actives raise or lower the signal. An outline of the steps: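 Read-out: MitoTracker Red fluorescence intensity from automated imaging (20x, six fields per well) in human HepG2 liver cells. Dosing ran 72 hr, 0.39–200 uM, 0.5% DMSO; bidirectional curve fitting versus DMSO baseline.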

Assay [19] in a line: APR_HepG2_p53Act_24hr: Apredica 24-hour HepG2 Assay for p53 Activation (AID 2282913).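 Also: p53 protein immunofluorescence averaged per cell in HepG2 with Hoechst nuclei.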 Conditions: high-content imaging, actives raise or lower the signal. The gist of the method:
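Read-out: Cy5 immunofluorescence for p53 in fixed, permeabilized HepG2, imaged by HCS with Hoechst-defined nuclei. Dosing was 24 hr at 0.39–200 uM in 0.5% DMSO. Curves were fitted bidirectionally relative to DMSO.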

A short description of assay [20]: APR_HepG2_p53Act_72hr: Apredica 72-hour HepG2 Assay for p53 Activation (AID 2282923).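 Also: average cellular p53 protein immunofluorescence intensity in HepG2 cells.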 Conditions: high-content imaging, actives raise or lower the signal. The gist of the method:
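After 72 h with compound (ten points, 0.39 to 200 uM, final DMSO 0.5% v/v), fixed HepG2 cells were labelled with sheep anti-p53 and Hoechst 33342 and imaged; gain or loss versus DMSO scored.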

Activity calls are given as the source filed them. The calls were made as follows: active = hit-call score of the fitted dose curve at least 0.9, where 1 is the maximum; inactive = score below 0.9.

For `OCC(CO)(CBr)CBr`, the result in [1], in [2], in assay [3], in [4], in [5] and in assay [6] was inactive. In addition, the outcome in [7], in [8], in [9], in assay [10], in assay [11] and in assay [12] was inactive. Further, the call in assay [13] and in [14] was inactive.

With `CCC1CO1` (stereo unspecified), the call in [14] was inactive.

Take `CCN(CC)CC`: the compound was classed as inactive in assay [14].

Regarding `O=C(F)C(F)(F)C(F)(F)C(F)(F)C(F)F`, the call in assay [14] was inactive.

As for `CCOC(=O)CN[C@@H](C(=O)N1CC[C@H]1C(=O)NCc1ccc(/C(N)=N/O)cc1)C1CCCCC1`, the call in [14] was inactive.

A word on the AC50: it is the concentration giving half of the maximal activity seen. In the case of `CCCCCCOC(=O)c1ccc(O)cc1`, the AC50 in assay [14] is 44.2 µM (active).

Take `O=C(Nc1ccc(Cl)c(Cl)c1)c1cc(Cl)cc(Cl)c1O`: in assay [14], the compound was classed as inactive.

`Cc1cccc2c1ccc1ccccc12`: the call in assay [14] was inactive.

As for `Cc1[nH]nc2c1N=C(c1ccccc1Cl)c1cc([N+](=O)[O-])ccc1N2`, the concentration at half-maximal activity (AC50) in assay [1] was 0.364 µM (active); in assay [2], 0.512 µM (active); in assay [3], 0.0391 µM (active); in assay [6] it was 100 µM (active); in assay [7], 0.279 µM (active); in [8], 1.49 µM (active). The AC50 in assay [9] is 19.8 µM (active); in [15], 0.432 µM (active); in assay [16] it was 28.8 µM (active); in [10], 24.9 µM (active); in assay [11] it was 11.7 µM (active); in assay [12], 19.8 µM (active). The AC50 in [18] is 0.248 µM (active); in assay [13], 0.325 µM (active). For the same compound, the outcome in [4], in [5], in assay [17] and in assay [14] was inactive.

Turning to `CCCCc1oc2ccccc2c1C(=O)c1cc(I)c(OCCN(CC)CC)c(I)c1`, the AC50 in assay [3] is 43.8 µM (active); in assay [5], 15.7 µM (active); in [19], 33.5 µM (active); in assay [8] it was 17.2 µM (active); in assay [9] it was 75.5 µM (active); in assay [16] it was 8.51 µM (active). Also, the AC50 in assay [10] is 51.7 µM (active); in assay [12], 58.2 µM (active); in assay [20], 75.5 µM (active); in [18] it was 52.6 µM (active); in [14] it was 20.9 µM (active). In addition, the result in assay [6], in assay [15] and in [11] was inactive.

For `CCCCCCCCCCCCCCC`, the result in assay [1], in assay [2], in assay [3], in [4], in [5] and in assay [6] was inactive. Besides, the call in [7], in assay [8], in assay [9], in assay [15], in [16] and in assay [17] was inactive. The result in [10], in assay [11], in assay [12], in [18] and in [13] was inactive.

As to `O=C1NS(=O)(=O)c2ccccc21`, the outcome in assay [1], in assay [2], in assay [3], in assay [4], in assay [5] and in assay [6] was inactive. The result in [7], in [8], in assay [9], in assay [15], in assay [16] and in assay [17] was inactive. Also, the compound was classed as inactive in [10], in assay [18], in assay [13] and in [14].
